Screens as filed in PubChem.
BLM inh-1: qHTS Assay for Inhibitors of Bloom's syndrome helicase (BLM) | RecQ-like DNA helicase BLM (Homo sapiens), P54132 | recombinant BLM DNA unwinding, fluorescence dequenching | Potency, µM (top dose mostly 56.1 µM), without a hit: at the top dose activity change, negative = inhibition, most hits filed as inhibitors | 350,000 tested, 0.2% active | AID 2528, 2010;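 further: plate controls were vehicle for no effect and no enzyme for full effect; nearly all actives have a fitted effect of over 35% in size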
RECQ1 inh-1: qHTS Assay for Inhibitors of RecQ-Like Dna Helicase 1 (RECQ1) | RECQ1 DNA unwinding, red fluorescence kinetic read | Potency, µM (series often up to 57.3 µM), for the others: at the highest dose activity, negative = inhibition, most hits filed as inhibitors | 240,000 tested, 0.54% active | ATP-dependent DNA helicase Q1 (Homo sapiens), P46063;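 further: plate controls were vehicle for no effect and no enzyme for full effect; nearly all actives have a fitted effect of over 30% in size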
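50 nM RECQ1T1 preincubated 15 min with compound in Tris pH 8.0 buffer with MgCl2, DTT, Tween-20 and 2.5 ug/ml poly(dI-dC); started with 200 nM TAMRA/BHQ-2 forked duplex and 2 mM ATP. Unwinding read as fluorescence (525/598 nm), two reads 2 h apart.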
TDP1 inh: qHTS Assay for Inhibitors of Tyrosyl-DNA Phosphodiesterase (TDP1); Tyrosyl-DNA phosphodiesterase 1 (Homo sapiens), Q9NUW8; recombinant TDP1, AlphaScreen DNA substrate cleavage; Potency, µM (top dose mostly 130 µM), without a hit: top-dose activity change, negative = inhibition, most hits filed as inhibitors; 350,000 tested, 0.28% active; further: nearly all actives have a fitted effect of over 40% in size
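Enzyme-compound mixtures sat 15 min at room temperature, followed by a 5 min reaction with 15 nM final substrate and 10 min with AlphaScreen beads. Recombinant human Tdp1 was used at 1 nM final.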
PGK inhibitor: qHTS Assay to Find Inhibitors of Phosphoglycerate Kinase. Phosphoglycerate kinase, glycosomal (Trypanosoma brucei brucei), P07378. PGK/GAPDH coupled, Kinase-Glo luminescence, 60 min. Potency, µM (titrated, usually from 57.5 µM), inactives show top-dose activity change, negative = inhibition, most hits filed as inhibitors. 380,000 tested, 0.043% active; further: nearly all actives have a fitted effect of over 60% in size
Target sequence (P07378 whole entry, looked up): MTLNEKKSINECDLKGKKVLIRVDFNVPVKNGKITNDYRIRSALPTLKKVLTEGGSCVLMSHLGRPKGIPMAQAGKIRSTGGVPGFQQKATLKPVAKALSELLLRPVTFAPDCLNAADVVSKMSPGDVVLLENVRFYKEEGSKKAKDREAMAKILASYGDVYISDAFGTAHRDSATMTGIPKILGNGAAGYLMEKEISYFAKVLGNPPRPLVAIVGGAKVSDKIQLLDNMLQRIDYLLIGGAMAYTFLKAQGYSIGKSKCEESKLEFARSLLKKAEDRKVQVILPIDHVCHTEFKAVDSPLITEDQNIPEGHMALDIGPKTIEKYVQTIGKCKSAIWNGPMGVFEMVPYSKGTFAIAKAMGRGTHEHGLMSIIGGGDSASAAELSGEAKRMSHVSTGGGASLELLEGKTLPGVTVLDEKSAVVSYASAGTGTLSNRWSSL
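Recombinant glycosomal PGK reaction used 1,3-bisphosphoglycerate generated in-well by GAPDH (100nM final) in 100mM TEA pH 7.6, 5mM MgCl2, 0.01% Tween-20. After 60 minutes at room temperature, ATP was read by Kinase-Glo Plus luminescence end-point.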
APE1 inh-1: qHTS Assay for Inhibitors of the Human Apurinic/apyrimidinic Endonuclease 1 (APE1) | DNA repair nuclease/redox regulator APEX1 (Homo sapiens), P27695 | recombinant APE1, TAMRA/BHQ-2 abasic DNA cleavage fluorescence | Potency, µM (highest dose often 65.8 µM), inactives show at the top dose activity change, negative = inhibition, usual class: inhibitors | 350,000 tested, 0.35% active | AID 2517, 2012;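 further: plate controls were vehicle for no effect and reference inhibitor for full effect; nearly all actives have a fitted effect of over 55% in size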
Target sequence (P27695 whole entry, looked up): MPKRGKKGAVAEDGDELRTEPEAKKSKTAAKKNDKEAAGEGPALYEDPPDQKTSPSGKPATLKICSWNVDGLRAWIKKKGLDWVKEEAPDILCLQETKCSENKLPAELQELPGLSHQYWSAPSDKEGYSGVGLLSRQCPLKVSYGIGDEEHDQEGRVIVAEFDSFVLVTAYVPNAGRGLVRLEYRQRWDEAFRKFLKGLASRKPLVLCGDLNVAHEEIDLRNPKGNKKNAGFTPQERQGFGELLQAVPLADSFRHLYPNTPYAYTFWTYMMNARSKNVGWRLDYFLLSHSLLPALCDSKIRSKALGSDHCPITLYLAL
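Enzyme (0.75 nM final) and test compound are incubated 15 min at room temperature before adding 50 nM quenched THF abasic-site duplex. Cleavage dequenches TAMRA, followed at 525/598 nm over three reads one minute apart.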
GLS inhibitor: qHTS for Inhibitors of Glutaminase (GLS). Glutaminase kidney isoform, mitochondrial (Homo sapiens), O94925. GLS enzymatic activity, qHTS titration. Potency, µM (series often up to 45.5 µM), for the others: at the highest dose activity change, negative = inhibition, hits mostly inhibitors. 410,000 tested, 0.21% active. AID 624170, 2012
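hKGA; 45 mM KH2PO4 pH 8.2 + 0.02% Tween-20; cpd via pin tool; 1 mM Gln soln; GluOx/HRP/Amplex Red; RT 30 min; fluor. t0 & final.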
APE1 dye cs: Counterscreen for APE1 Inhibitors: Fluorescent Dye Displacement Assay; shares compounds with APE1 inh-1; DNA fluorescent dye displacement counterscreen, fluorescence; Potency, µM (titrated, usually from 28.5 µM), without a hit: at the highest dose activity change, negative = inhibition, usual class: inhibitors; 480 tested, 7% active; AID 2564, 2010;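 further: loss of thiazole orange fluorescence as the dye is displaced from duplex DNA; 0% = ThO with dsDNA and no compound and -100% = ThO without dsDNA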
EndoIV counter: Counterscreen for APE1 Inhibitors: qHTS Assay for Inhibitors of Endonuclease IV; shares compounds with APE1 inh-1; E. coli Endo IV, fluorogenic AP-site DNA cleavage; Potency, µM (doses to about 27.1 µM), inactives show top-dose activity change, negative = inhibition, actives largely listed as inhibitors; 560 tested, 4% active; AID 2565, 2010;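 further: plate controls were uninhibited enzyme wells for no effect and no enzyme buffer wells for full effect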
APE1 inh-2: Confirmation qHTS Assay for Inhibitors of the Human Apurinic/apyrimidinic Endonuclease 1 (APE1); purified APE1, fluorogenic abasic-site DNA cleavage; Potency, µM (series often up to 57.1 µM), without a hit: top-dose activity change, negative = inhibition, most hits filed as inhibitors; shares compounds with APE1 inh-1; 750 tested, 44% active; further: nearly all actives have a fitted effect of over 30% in size
APE1 FP: qHTS FP-Based Assay for Inhibitors of the Human Apurinic/apyrimidinic Endonuclease 1 (APE1). Potency, µM (highest dose often 28.5 µM), without a hit: top-dose activity, negative = inhibition, most hits filed as inhibitors. 480 tested, 7% active. AID 2573, 2010. shares compounds with APE1 inh-1. APE1 binding to TAMRA-labelled double-stranded DNA, fluorescence polarization displacement
BLM inh-2: qHTS Confirmation Assay for Inhibitors of Bloom's syndrome helicase (BLM); 220 tested, 40% active; Potency, µM, inactives show max response, negative = inhibition, most hits filed as inhibitors; shares compounds with BLM inh-1; BLM DNA unwinding, fluorescence quenching, biochemical; AID 2585, 2010;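 further: strand separation dequenches TAMRA so unwinding raises red fluorescence; series mostly up to about 69 µM; nearly all actives have a fitted effect of over 45% in size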
RECQ1 inh-2: Confirmation qHTS Assay for Inhibitors of RecQ-Like Dna Helicase 1 (RECQ1) - Round 2 Cherry Picks. shares compounds with RECQ1 inh-1. recombinant RECQ1 DNA unwinding, red fluorescence. Potency, µM (titrated, usually from 119 µM), for inactives: at the top dose activity, negative = inhibition, actives largely listed as inhibitors. 1,100 tested, 15% active. AID 504841, 2011; further: nearly all actives have a fitted effect of over 50% in size
An asterisk follows results filed as active; i = inactive; ? = inconclusive; / = no result given. A selection: hits, their analogues and other compounds. The true share with any hit is near 0.85%. The call rests on the fitted dose curve; in most records, active means well fitted curve in the direction sought with a large enough effect; inconclusive means small, poorly fitted or top-dose-only effect, or another doubt; inactive means no such curve, though single readings can be large; an effect the other way counts as inactive or inconclusive. Unless noted, on the % scale 0 is the no-effect control and ±100 the full control effect; potency means the concentration at half of the fitted maximal effect.

SMILES | BLM inh-1 | RECQ1 inh-1 | TDP1 inh | PGK inhibitor | APE1 inh-1 | GLS inhibitor | BLM inh-2 | others
CCOC(=O)c1ccc(N2C(=O)c3n[nH]c(-c4ccco4)c3C2c2ccc([N+](=O)[O-])cc2)cc1 (configuration not stated) | -10% | ? | 6% | -5% | -10% | -3% | / | RECQ1 inh-2=-19%
CC(C)N=c1scc(-c2cccs2)n1/N=C/c1ccc(O)c(O)c1O | -21% | -17% | 12% | -13% | -7% | -27% | /
O=C(O)CSc1cc(C(=O)c2ccccc2O)cn2c(=O)c3c4c(sc3nc12)CCCC4 | 25µM* | 2% | / | -18% | ? | 7% | 32µM* | APE1 dye cs=-18%;EndoIV counter=?;APE1 inh-2=4µM*;APE1 FP=?
CC[n+]1ccc(/C=C2\Sc3ccccc3N2CCCS(=O)(=O)[O-])c2ccccc21 | -4% | -15% | 50µM* | 3% | ? | 3% | / | APE1 inh-2=?
O=C(Nc1cccc(S(=O)(=O)NC2=NCCCCC2)c1)c1cc(-c2ccco2)nc2ccccc12 | ? | 20µM* | / | -15% | 13µM* | 16% | / | APE1 dye cs=-11%;EndoIV counter=7%;APE1 inh-2=?;APE1 FP=-13%;RECQ1 inh-2=?
COc1cccc(C2/C(=C(\O)c3ccc4c(c3)OCCO4)C(=O)C(=O)N2CCN(C)C)c1 (configuration not stated) | 8.9µM* | i | 0% | 1% | ? | 9% | -7%
CC(=O)NC1=NC(=O)/C(=C/c2cc(C)n(-c3cccc(C(=O)O)c3)c2C)S1 | -4% | ? | 3.5µM* | ? | 3.5µM* | -14% | / | APE1 dye cs=10%;EndoIV counter=-1%;APE1 inh-2=4.5µM*;APE1 FP=?;RECQ1 inh-2=20µM*
Cc1cc(C)cc(NC(=O)CSc2nc3c(cnn3-c3ccc(F)cc3)c(=O)[nH]2)c1 | -2% | / | 6% | -4% | / | 0% | /
N#C/C(=C/c1cccn1-c1cccc(C(=O)O)c1)c1ccc(Cl)cc1 | -25% | ? | / | ? | 11µM* | 125% | / | APE1 dye cs=?;EndoIV counter=-6%;APE1 inh-2=5µM*;APE1 FP=1%;RECQ1 inh-2=45µM*
O=C(CSc1ccccn1)Nc1ccc2c(c1)C(=O)c1ccccc1C2=O | 25µM* | -1% | 22µM* | ? | ? | 0% | ?
Cn1c2cc(C#N)sc2c2cnn(Cc3ccccc3F)c(=O)c21 | / | / | 0% | / | / | / | /
Cc1ccc2nc(NC(=O)CCCC(=O)O)sc2c1 | -4% | i | / | -14% | ? | -2% | / | APE1 dye cs=-5%;EndoIV counter=4%;APE1 inh-2=?;APE1 FP=-27%
COc1cccc(/C=N/Nc2ccc(S(=O)(=O)O)cc2)c1O | -1% | 0% | ? | -9% | 25µM* | 10% | / | APE1 dye cs=?;EndoIV counter=-4%;APE1 inh-2=?;APE1 FP=-4%
Cc1cc(=O)oc2cc(OCC(=O)NCCc3ccccc3)ccc12 | 0% | / | / | -1% | 46% | -2% | /
Cc1cc2c(s1)c1cnn(Cc3ccc(C(F)(F)F)cc3F)c(=O)c1n2C | / | / | -2% | / | / | / | /
CSc1nc(NCCOCCO)c2sc3nc(-c4ccco4)c4c(c3c2n1)CCC4 | 25µM* | 25µM* | 35µM* | -5% | 32µM* | 0% | ? | APE1 dye cs=13µM*;EndoIV counter=-10%;APE1 inh-2=13µM*;APE1 FP=-7%;RECQ1 inh-2=?
OC[C@H]1OC(O)[C@H](O)[C@@H](O)[C@@H]1O (some centres not stated) | -3% | -20% | 5% | / | -3% | / | /
C#Cc1nc(Nc2cccc(Cl)c2)nc(NC2CCCC2)n1 | / | / | -2% | / | / | / | /
Cc1ccc(CNC(=O)CCS(=O)(=O)c2ccc(Br)cc2)cc1 | -17% | ? | 11µM* | ? | ? | 11µM* | / | APE1 inh-2=?;RECQ1 inh-2=?
Cc1ccc(N2C(=O)/C(=C\c3ccco3)SC2=S)cc1 | -25% | -6% | -4% | 11% | -4% | 5% | /
O=C(/C=C/c1ccccc1Cl)Nc1ccc2c(c1)C(=O)NC2=O | 32µM* | -23% | -11% | -28% | 13µM* | -15% | ?
CN(CC(=O)Nc1ccc(F)cc1)C(=O)c1cc(-c2ccco2)nc2ccccc12 | / | / | / | -19% | -33% | 4% | /
CCOC(=O)C1CCN(c2nc3ccccc3n2CC(=O)c2ccccc2)CC1 | 20µM* | i | -4% | -6% | 0% | 2% | -2%
O=C(O)c1ccc(NC(=O)C2CC=CCC2C(=O)O)cc1 (configuration not stated) | 4% | i | / | -13% | ? | 0% | /
